# Test results: PubChem BioAssay
# Calls of active or inactive are those of the source. Unless noted, the rule behind the calls is not given here.
# Tests used:
# [1] = A549 cell viability effects, profiling panel, calcein-AM fluorescence, 48 h, basal (AID 1162); details: higher = more signal; note: test concentration not given here
# [2] = adipocyte viability effects, profiling panel, cell-based, 3T3-L1 adipocytes, calcein-AM fluorescence, 48 h, basal (AID 1163); details: 3T3-L1 adipocytes viability, higher = more signal; note: test concentration not given here
# [3] = HepG2 cell viability effects, profiling panel, calcein-AM fluorescence, 48 h, basal (AID 1164); details: higher = more signal; note: test concentration not given here
# [4] = MM1S cell viability effects, profiling panel, calcein-AM fluorescence, 48 h, basal (AID 1165); details: higher = more signal;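 note: viability of MM1S multiple myeloma cells under basal unstimulated conditions; test concentration not given here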
# [5] = basal RPMI8226 viability, no added stimulus, profiling panel, cell-based, calcein-AM fluorescence, 48 h, PK04 Diversity Set (AID 1166); details: RPMI8226 myeloma viability, higher = more signal;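 note: cells grown under basal conditions without added stimulus; test concentration not given here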
# [6] = basal HepG2 mitochondrial membrane potential changes, profiling panel, cell-based, JC-1 fluorescence, 24 h, 100 nL compound (AID 1167); details: higher = more signal; note: test concentration not given here
# [7] = basal 3T3-L1 adipocyte mitochondrial potential changes, profiling panel, cell-based, JC-1 fluorescence, 3T3-L1 adipocytes, 24 h, 100 nL compound (AID 1168); details: JC-1 mitochondrial fluorescence, higher = more signal, called active from +8 up or from −8 down; note: test concentration not given here
# [8] = basal RPMI8226 mitochondrial membrane potential changes, profiling panel, cell-based, JC-1 fluorescence, 24 h, 100 nL compound (AID 1169); details: RPMI8226 myeloma, JC-1 mitochondrial potential fluorescence, higher = more signal; note: test concentration not given here
# [9] = basal MM1S mitochondrial membrane potential changes, profiling panel, cell-based, JC-1 fluorescence, 24 h, 100 nL compound (AID 1170); details: higher = more signal; note: test concentration not given here
# [10] = A549 lung cancer cell viability effects, profiling panel, resazurin fluorescence, 24 h, PK04 Diversity Set (AID 1171); details: higher = more signal, called active from +8 up or from −8 down; note: test concentration not given here
# [11] = HepG2 liver cancer cell viability effects, profiling panel, resazurin fluorescence, 24 h, PK04 Diversity Set (AID 1172); details: higher = more signal; note: test concentration not given here
# [12] = basal S. cerevisiae growth modulation, no modifier, primary screen, OD600, strain BY4716, 24 h, basal condition (AID 1173); details: OD600, 24 h, higher = more signal, called active from +8 up or from −8 down
# [13] = MM1S myeloma cell viability, profiling panel, resazurin fluorescence, basal, 24 h, PK04 Diversity Set (AID 1174); details: higher = more signal, called active from +8 up or from −8 down;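 note: MM1S multiple myeloma cell line; test concentration not given here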
# [14] = target: Dihydroorotate dehydrogenase (quinone), mitochondrial (Plasmodium falciparum (isolate 3D7)) (UniProt Q08210); assay: PfDHODH enzyme inhibitors, primary screen, biochemical, C-terminal His tag, absorbance 600 nm (AID 1175); details: DCIP absorbance 600 nm, higher = more signal, called active from +8 up or from −8 down;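 note: recombinant parasite enzyme with a five histidine tag at its C terminus; test concentration not given here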
# [15] = P. aeruginosa biofilm formation inhibitors, primary screen, strain PAO1, LB-PBS medium, absorbance 600 nm (AID 1176); note: test concentration not given here; details: P. aeruginosa PAO1 growth/biofilm, A600, 12 h; higher = more signal
# [16] = S. cerevisiae RM11-1a growth modifiers, primary screen, strain RM11-1a, OD600, basal, 24 h (AID 1177); details: OD600, 24 h, higher = more signal, called active from +8 up or from −8 down;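 note: cultures grown under basal conditions with no added stressor; test concentration not given here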
# [17] = E. coli acrAB mutant growth effects, primary screen, E. coli filamentation inducers, strain DRC39, OD650, 24 h (AID 1178); details: higher = more signal, called active from +8 up or from −8 down;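 note: growth measured as culture turbidity by optical density at 650 nm; test concentration not given here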
# [18] = E. coli acrAB mutant growth effects, primary screen, E. coli filamentation inducers, strain DRC39, OD650, 48 h (AID 1179);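 note: screen aims at cell division blockers that make cells filament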; details: E. coli DRC39 delta-acrAB growth, higher = more signal, called active from +8 up or from −8 down
# [19] = RPMI8226 myeloma cell viability, profiling panel, resazurin fluorescence, basal, 24 h, PK04 Diversity Set (AID 1180); details: higher = more signal;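 note: RPMI8826 multiple myeloma cell line at 5000 cells per well; test concentration not given here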
# [20] = target: E3 ubiquitin-protein ligase XIAP (Homo sapiens) (UniProt P98170); assay: XIAP binders, primary screen, biophysical, small-molecule microarray, fluorescence 635 nm (AID 1181); details: small-molecule microarray binding, higher = more signal;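 note: score merges 667 nm emission and signal to noise over triplicate slides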
# Chain of E3 ubiquitin-protein ligase XIAP (Homo sapiens) (P98170 whole entry, looked up): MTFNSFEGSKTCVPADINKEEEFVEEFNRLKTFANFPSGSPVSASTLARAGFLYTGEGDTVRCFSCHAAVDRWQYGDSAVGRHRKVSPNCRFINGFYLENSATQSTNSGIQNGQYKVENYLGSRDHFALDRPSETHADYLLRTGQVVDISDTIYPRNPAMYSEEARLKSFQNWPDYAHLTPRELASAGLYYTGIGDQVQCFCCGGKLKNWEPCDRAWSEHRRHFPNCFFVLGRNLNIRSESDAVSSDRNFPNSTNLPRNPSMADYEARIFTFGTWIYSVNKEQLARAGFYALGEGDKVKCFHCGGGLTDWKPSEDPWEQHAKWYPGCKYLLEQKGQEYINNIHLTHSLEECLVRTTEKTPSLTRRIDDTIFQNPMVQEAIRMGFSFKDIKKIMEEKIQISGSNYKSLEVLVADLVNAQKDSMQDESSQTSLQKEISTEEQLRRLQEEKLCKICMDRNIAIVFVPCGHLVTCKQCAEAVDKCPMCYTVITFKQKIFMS
# Chain of Dihydroorotate dehydrogenase (quinone), mitochondrial (Plasmodium falciparum (isolate 3D7)) (Q08210 whole entry, looked up): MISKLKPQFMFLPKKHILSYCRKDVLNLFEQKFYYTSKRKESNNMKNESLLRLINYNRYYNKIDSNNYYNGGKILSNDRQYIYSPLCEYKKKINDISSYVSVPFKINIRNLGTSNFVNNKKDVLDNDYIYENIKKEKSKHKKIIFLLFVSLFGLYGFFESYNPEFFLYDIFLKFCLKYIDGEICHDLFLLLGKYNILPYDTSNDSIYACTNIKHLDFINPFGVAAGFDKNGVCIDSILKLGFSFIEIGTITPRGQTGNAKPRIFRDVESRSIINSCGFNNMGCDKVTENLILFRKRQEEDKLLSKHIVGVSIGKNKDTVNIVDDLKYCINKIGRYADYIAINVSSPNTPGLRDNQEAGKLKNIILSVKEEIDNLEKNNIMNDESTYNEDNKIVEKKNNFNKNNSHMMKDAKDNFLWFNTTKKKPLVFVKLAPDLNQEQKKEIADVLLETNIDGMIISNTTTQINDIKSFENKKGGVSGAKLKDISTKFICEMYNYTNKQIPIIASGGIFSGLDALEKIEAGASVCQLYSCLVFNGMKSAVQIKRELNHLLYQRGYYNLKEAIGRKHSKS
Compound,z-score [1],z-score [2],z-score [3],z-score [4],z-score [5],z-score [6],z-score [7],z-score [8],z-score [9],z-score [10],z-score [11],z-score [12],z-score [13],composite z-score [14],z-score [15],z-score [16],z-score [17],z-score [18],z-score [19],composite z-score [20]
C=CC1(C(=O)OC)CC=C(C(=O)OC)CC1 (stereo not given),0.211,0.0237,-0.287,0.835,-0.0765,1.27,0.562 (inactive),-0.093,-1.42,0.45 (inactive),0.249,0.489 (inactive),0.501 (inactive),-2.11 (inactive),0.201 (inactive),-0.834 (inactive),-0.233 (inactive),1.19 (inactive),1.08,-0.248
C=C[C@H](OC)[C@@H](OC(=O)Nc1ccc(OC)cc1)c1ccc(O)c(F)c1,-0.766,-0.501,-0.322,-2.06,-2.88,-2.39,0.313 (inactive),-0.538,-0.933,-0.596 (inactive),-0.709,-3.76 (inactive),-1.78 (inactive),-1.89 (inactive),1.05 (inactive),0.974 (inactive),1.41 (inactive),0.98 (inactive),1.69,0.0623
COCCOC(=O)N1C(=O)[C@@]2(c3cc(C#CC4(O)CCCCCC4)ccc31)[C@H](c1ccccc1OCCO)N1[C@H](c3ccccc3)[C@H](c3ccccc3)OC(=O)[C@H]1[C@@H]2C(=O)N1CCN(c2ncccn2)CC1,-0.244,-0.464,1.4,-0.404,-1.14,0.673,1.86 (inactive),-0.965,-1.05,-0.461 (inactive),-0.645,1.61 (inactive),-0.349 (inactive),0.122 (inactive),2.03 (inactive),2.39 (inactive),0.0296 (inactive),0.946 (inactive),-0.874,0.0774
CCCc1cc2c(n1Cc1cc(F)cc(F)c1)C(C)C1CN(C(=O)c3ccccc3)C(C)(C(=O)OC)C21 (stereo not given),-0.679,0.149,-0.237,-1.7,-4.39,2.5,-1.98 (inactive),-0.904,-1.79,-0.675 (inactive),-1.27,0.615 (inactive),-1.65 (inactive),0.249 (inactive),0.992 (inactive),0.223 (inactive),-0.522 (inactive),-0.152 (inactive),-1,0.0702
CC(C)N1C(=O)c2ccccc2[C@](C)(C(=O)NCCN2CCOCC2)[C@@H]1c1ccc(CO)cc1,-0.291,-0.748,0.458,-1.69,0.0409,0.916,-0.537 (inactive),1,-0.0545,0.0569 (inactive),0.0412,0.567 (inactive),-0.139 (inactive),1.11 (inactive),0.484 (inactive),1.41 (inactive),-0.0268 (inactive),-0.582 (inactive),-0.44,0.126
COC(=O)[C@@]1(CCS(=O)(=O)c2ccccc2)N=C(c2ccc(OCCCO)cc2)O[C@H]1c1ccccc1CN=[N+]=[N-],-1.33,-0.688,-1.12,-1.92,-2.59,-1.13,0.877 (inactive),-1.22,-1.56,-2.08 (inactive),-0.882,1.38 (inactive),-3.13 (inactive),0.484 (inactive),0.92 (inactive),0.642 (inactive),0.163 (inactive),-0.154 (inactive),-2.55,0.316
C[N+](C)(C)CCCCCCNC(=O)[C@@H]1C[C@@H]2C(=O)N[C@@H](Cc3ccccc3)C(=O)N2[C@@H]1c1cccc(OCCO)c1,0.741,0.0098,0.417,0.653,0.925,-0.432,0.543 (inactive),-0.267,-0.544,0.898 (inactive),0.844,-0.393 (inactive),0.328 (inactive),-0.0631 (inactive),-0.27 (inactive),0.153 (inactive),1.14 (inactive),1.35 (inactive),0.755,0.0905
O[C@@H](Cc1ccccc1)[C@H]1C2C=CCCC=C2CN1Cc1cccc(Cl)c1 (stereo not given in full),0.675,-0.0495,1.31,-3.23,-2.25,-0.241,-0.173 (inactive),-0.771,-2.86,-0.462 (inactive),0.318,-4.3 (inactive),-0.686 (inactive),-0.255 (inactive),1.27 (inactive),-0.068 (inactive),0.779 (inactive),0.73 (inactive),-0.0704,-0.365
O=C1[C@@]23C=C(Br)[C@H](C[C@@H]2CCOC3)[C@@]12CO2,0.845,-0.711,-0.0809,-1.89,-0.491,-1.08,-0.0633 (inactive),-0.849,-0.688,-0.309 (inactive),0.165,-1.85 (inactive),0.0335 (inactive),-0.0887 (inactive),0.261 (inactive),-0.0503 (inactive),0.297 (inactive),0.319 (inactive),0.428,0.188
CO[C@H]1O[C@H](CO)[C@@H](OC(=O)Nc2ccccc2)[C@H](OC(=O)Nc2ccccc2)[C@@H]1OC(=O)Nc1ccccc1,-1.36,0.875,-1.68,-1.81,-1.98,-0.523,0.348 (inactive),-1.07,0.0816,-2.01 (inactive),-0.72,0.56 (inactive),-1.73 (inactive),0.202 (inactive),-0.826 (inactive),1.22 (inactive),0.576 (inactive),0.667 (inactive),-1.15,0.178
COc1cc2c(cc1OC)CN(C(=O)[C@@H]1[C@H]3C(=O)O[C@H](c4ccccc4)[C@H](c4ccccc4)N3[C@H](c3ccccc3OCCO)[C@@]13C(=O)Nc1ccc(C#CCCO)cc13)CC2,1.26,0.784,0.665,-0.777,-0.803,0.453,1.2 (inactive),-1.21,-0.107,1.28 (inactive),0.0986,1.28 (inactive),-0.0469 (inactive),0.379 (inactive),2.35 (inactive),1.98 (inactive),0.158 (inactive),0.793 (inactive),0.43,0.271
CCCC=C(CCC)[C@@H](NC(=O)c1cccs1)c1ccc(C(F)(F)F)cc1,-1.43,0.203,-0.809,-1.41,-4.35,1.34,-0.229 (inactive),-0.393,-1.71,1.73 (inactive),0.74,0.872 (inactive),0.116 (inactive),-4.81 (inactive),1.69 (inactive),0.196 (inactive),0.224 (inactive),-0.262 (inactive),0.455,0.309
CCOC(=O)C[C@H]1[C@H](OC(=O)c2ccccc2-c2ccccc2)[C@@H](NC(=O)CC(C)C)c2cc(OCCCO)ccc2N1C(=O)Cc1ccc(OC)cc1,0.412,0.417,0.612,-1.52,-0.884,1.4,0.652 (inactive),-0.0827,0.32,1.34 (inactive),-0.211,-0.184 (inactive),0.0683 (inactive),0.712 (inactive),-0.165 (inactive),-0.0992 (inactive),-0.234 (inactive),-0.488 (inactive),0.456,-0.135
COCCOC(=O)N1C(=O)[C@@]2(c3cc(C#CCC(C(=O)OC)C(=O)OC)ccc31)[C@H](c1ccccc1OCCO)N1[C@H](c3ccccc3)[C@H](c3ccccc3)OC(=O)[C@H]1[C@@H]2C(=O)N1CCN(c2ncccn2)CC1,-0.0169,1.16,0.469,-1.59,-2.45,0.8,2.27 (inactive),-0.78,-0.522,0.934 (inactive),0.326,2.4 (inactive),1.04 (inactive),-0.388 (inactive),3.18 (inactive),3.19 (inactive),0.862 (inactive),0.519 (inactive),-0.83,-0.0095
CN(C)CCCC[C@@H]1NC(=O)[C@H]2C[C@@H](C(=O)NCCCCCCN)[C@@H](c3ccc(O)cc3)N2C1=O,0.168,0.526,-0.0064,-0.314,0.226,-0.878,0.862 (inactive),-0.128,0.119,0.286 (inactive),-0.24,-0.343 (inactive),0.696 (inactive),-1.31 (inactive),-0.338 (inactive),0.578 (inactive),0.332 (inactive),0.458 (inactive),0.683,0.121
CN(C)C(=O)[C@@]1(CCS(=O)(=O)c2ccccc2)COC(c2ccc(OCCCO)cc2)=N1,-0.245,-0.0285,-1.28,-2.08,-2.36,-1.09,-0.0809 (inactive),-0.476,-1.49,-2.54 (inactive),-0.837,1.14 (inactive),-2.38 (inactive),0.989 (inactive),1.03 (inactive),1.08 (inactive),0.73 (inactive),0.56 (inactive),-2.08,-0.0502
C=CCOC(=O)[C@H]1[C@@H]2C(=O)O[C@@H](c3ccccc3)[C@@H](c3ccccc3)N2[C@@H](c2ccc(OCCOC(=O)[C@H]3C[C@H]4C(=O)N[C@@H](CCCCN(C)C)C(=O)N4[C@H]3c3ccc(O)cc3)cc2)[C@]12C(=O)Nc1ccc(I)cc12,-0.041,-0.032,-0.959,-0.203,0.427,0.75,-0.623 (inactive),0.742,0.192,-0.708 (inactive),0.0141,-0.526 (inactive),-0.934 (inactive),0.341 (inactive),0.739 (inactive),-0.0228 (inactive),-0.624 (inactive),-1.24 (inactive),-0.973,-0.0819
